Assay results taken from PubChem BioAssay (Tox21).
Inconclusive results are not listed. A call without a number means that no potency is given here. A number with no mark means an inactive call. Activity calls are given as the source filed them. Unless noted, the call rests on the fitted dose curve; in most records, active means well fitted curve in the direction sought with a large enough effect in the repeat runs; inconclusive means weak or mixed curves; inactive means no such curve, though single readings can be large; an effect the other way counts as inactive or inconclusive.

Experiments:
[1] = qHTS assay to identify small molecule antagonists of the thyroid receptor (TR) signaling pathway - cell viability counter screen (AID 743064); further: nearly all actives have a fitted effect of over 50% in size
How it was run: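 GH3.TRE-Luc cells, 4 h pre-plating; cpd + T3 1 nM final; 37 °C 23.5 h; CellTiter-Fluor 30 min; fluorescence read.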

[2] = qHTS assay to identify small molecule antagonists of the thyroid receptor (TR) signaling pathway (AID 743065); further: nearly all actives have a fitted effect of over 55% in size; further: potency means the concentration at half of the fitted maximal effect; on activity, negative = inhibition: series mostly up to about 70 µM
How it was run: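 GH3.TRE-Luc rat pituitary cells (two TREs driving luciferase) were dosed with compound, then stimulated with 1 nM T3 (final) for 23.5 h at 37 C. ONE-Glo luminescence was the read-out, with CellTiter-Fluor fluorescence as the cytotoxicity counter-screen.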

[3] = tested on: thyroid hormone receptor (rat, GH3 cells); assay: qHTS assay to identify small molecule agonists of the thyroid receptor (TR) signaling pathway (AID 743066; calls by dose curve)
[4] = qHTS assay to identify small molecule antagonists of the estrogen receptor alpha (ER-alpha) signaling pathway - cell viability counter screen (AID 743074; calls by dose curve;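 further: HEK293 cells carrying ER-alpha-UAS-bla reporter stimulated with 17beta-estradiol; nearly all actives have a fitted effect of over 45% in size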)
[5] = molecular target: Estrogen receptor (Homo sapiens) (UniProt P03372); assay: qHTS assay to identify small molecule agonists of the estrogen receptor alpha (ER-alpha) signaling pathway (AID 743075; calls by dose curve;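 further: HEK293 GripTite cells with ER-alpha and UAS-driven beta-lactamase reporter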)
[6] = molecular target: Estrogen receptor (Homo sapiens) (UniProt P03372); assay: qHTS assay to identify small molecule agonists of the estrogen receptor alpha (ER-alpha) signaling pathway using the BG1 cell line (AID 743079); further: nearly all actives have a fitted effect of over 20% in size; further: potency means the concentration at half of the fitted maximal effect
[7] = qHTS assay to identify small molecule antagonists of the estrogen receptor alpha (ER-alpha) signaling pathway using the BG1 cell line (AID 743080; calls by dose curve;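 further: BG1 cells stimulated with 17beta-estradiol alongside compound; series mostly up to about 70 µM; nearly all actives have a fitted effect of over 25% in size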)
How it was run: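 After 5 days in phenol-red-free 10% charcoal-stripped FBS medium, BG1-Luc-4E2 cells were seeded, left 24 h at 37 C, co-treated with compounds and 17beta-estradiol for 21.5 h, then assayed for viability and luciferase.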

[8] = qHTS assay to identify small molecule antagonists of the estrogen receptor alpha (ER-alpha) signaling pathway using the BG1 cell line - cell viability counter screen (AID 743081);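 further: compound given together with 17beta-estradiol as the ER stimulus; series mostly up to about 70 µM; nearly all actives have a fitted effect of over 45% in size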
Aromatase (Homo sapiens) = Aromatase (Homo sapiens) (UniProt P11511); assay: qHTS assay to identify aromatase inhibitors (AID 743083); further: series mostly up to about 70 µM; nearly all actives have a fitted effect of over 55% in size
[9] = qHTS assay to identify aromatase inhibitors - cell viability counter screen (AID 743084);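 further: cells stimulated with testosterone during compound exposure; nearly all actives have a fitted effect of over 55% in size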
[10] = qHTS assay to identify small molecule that activate the aryl hydrocarbon receptor (AhR) signaling pathway - cell viability counter screen (AID 743086);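 further: HepG2 liver cells carrying the AhR DRE luciferase reporter; series mostly up to about 70 µM; nearly all actives have a fitted effect of over 45% in size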
How it was run: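 HepG2-AhR-luc (HG2L7.5c1) cells, 4000/well, treated 24 h at 37 C with compound; viability measured as CellTiter-Fluor fluorescence after 30 min in the same wells as the luciferase read.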

[11] = molecular target: Peroxisome proliferator-activated receptor gamma (Homo sapiens) (UniProt P37231); assay: qHTS assay to identify small molecule agonists of the peroxisome proliferator-activated receptor gamma (PPARg) signaling pathway (AID 743094; active means well fitted activation curve with a large enough effect in the signal ratio in the repeat runs, not every such curve was filed as active; the % refers to the signal ratio)
How it was run: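 Cells from the PPARg UAS-bla HEK293H line are plated and incubated 5 h at 37C. Compounds in DMSO are pinned in and left 17 h at 37C. LiveBLAzer B/G substrate is then added for 1 h at room temperature before fluorescence is measured.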

[12] = molecular target: Peroxisome proliferator-activated receptor gamma (Homo sapiens) (UniProt P37231); assay: qHTS assay to identify small molecule antagonists of the peroxisome proliferator-activated receptor gamma (PPARg) signaling pathway (AID 743191; calls by dose curve; further: series mostly up to about 63 µM; nearly all actives have a fitted effect of over 30% in size)
How it was run: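 GeneBLAzer PPARg UAS-bla HEK293H cells, 5 h post-plating, exposed to compounds 17 h at 37C. LiveBLAzer B/G FRET substrate added for 1 h at room temperature; beta-lactamase reporter read by fluorescence intensity.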

[13] = qHTS assay to identify small molecule antagonists of the peroxisome proliferator-activated receptor gamma (PPARg) signaling pathway - cell viability counter screen (AID 743194); further: nearly all actives have a fitted effect of over 55% in size
How it was run: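 Cytotoxicity counter screen in PPARg-bla HEK293H cells, same wells as reporter assay. Compounds plus 50 nM rosiglitazone (final) for 17 h at 37 C, then viability read by CellTiter-Glo luminescence.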

[14] = qHTS assay for small molecule agonists of the antioxidant response element (ARE) signaling pathway (AID 743202; active means well fitted activation curve with a large enough effect in the signal ratio in the repeat runs, not every such curve was filed as active; the % refers to the signal ratio)
How it was run: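 HepG2 ARE-bla reporter line, 2,000 cells/well; 5 h preincubation 37 C/5% CO2; compound (DMSO) 16 h 37 C; B/G FRET substrate 2 h RT; fluorescence intensity.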

[15] = qHTS assay for small molecule agonists of the antioxidant response element (ARE) signaling pathway - cell viability counter screen (AID 743203; calls by dose curve; further: nearly all actives have a fitted effect of over 55% in size)
How it was run: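 Cytotoxicity was tested in parallel with the ARE reporter screen. ARE-bla HepG2 cells were exposed to compounds for 16 hrs, and viability was taken from CellTiter-Glo luminescence.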

[16] = qHTS assay for small molecule activators of the heat shock response signaling pathway - cell viability counter screen (AID 743209); further: nearly all actives have a fitted effect of over 50% in size
How it was run: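 Cytotoxicity counter screen run in parallel with the HSE beta-lactamase reporter, using the same wells. HeLa HSE-bla cells received compound for 5 h at 37 C; ATP-based CellTiter-Glo luminescence was measured after 30 min at room temperature.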

[17] = qHTS assay for small molecule activators of the heat shock response signaling pathway (AID 743210; active means well fitted activation curve with a large enough effect in the signal ratio in the repeat runs, with a control signal flat, not every such curve was filed as active; the % refers to the signal ratio;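 further: HeLa cells with beta-lactamase reporter driven by heat shock elements; series mostly up to about 63 µM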)
How it was run: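 Beta-lactamase reporter read-out: FRET substrate fluorescence after 2.5 h at RT, following 5 h compound treatment at 37 C of HeLa cells carrying HSE-driven bla reporter; quantitative HTS format.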

[18] = molecular target: Aryl hydrocarbon receptor (Homo sapiens) (UniProt P35869); assay: qHTS assay to identify small molecule that activate the aryl hydrocarbon receptor (AhR) signaling pathway (AID 743085); further: nearly all actives have a fitted effect of over 15% in size; further: potency means the concentration at half of the fitted maximal effect;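 on activation: HG2L7.5c1 human HepG2 liver cells with stably integrated DRE-driven firefly reporter; series mostly up to about 70 µM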
How it was run: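 Luminescence read-out: ONE-Glo reagent, 30 min at room temperature, in HG2L7.5c1 HepG2 reporter cells treated 24 h at 37C. Viability was measured beforehand by CellTiter-Fluor fluorescence after 30 min at 37C.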

[19] = molecular target: Estrogen receptor (Homo sapiens) (UniProt P03372); assay: qHTS assay to identify small molecule antagonists of the estrogen receptor alpha (ER-alpha) signaling pathway (AID 743069; active means well fitted curve in the direction sought with a large enough effect in the signal ratio in the repeat runs, not every such curve was filed as active; the % refers to the signal ratio)
How it was run: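 Beta-lactamase FRET fluorescence is read after 2 hr at room temperature with LiveBLAzer B/G substrate. Before that, ER-alpha-bla HEK293 cells sit 4 hr after plating, then receive compound plus 17beta-estradiol and incubate 18 hr at 37C.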

Chain of Aryl hydrocarbon receptor (Homo sapiens) (P35869 whole entry, looked up): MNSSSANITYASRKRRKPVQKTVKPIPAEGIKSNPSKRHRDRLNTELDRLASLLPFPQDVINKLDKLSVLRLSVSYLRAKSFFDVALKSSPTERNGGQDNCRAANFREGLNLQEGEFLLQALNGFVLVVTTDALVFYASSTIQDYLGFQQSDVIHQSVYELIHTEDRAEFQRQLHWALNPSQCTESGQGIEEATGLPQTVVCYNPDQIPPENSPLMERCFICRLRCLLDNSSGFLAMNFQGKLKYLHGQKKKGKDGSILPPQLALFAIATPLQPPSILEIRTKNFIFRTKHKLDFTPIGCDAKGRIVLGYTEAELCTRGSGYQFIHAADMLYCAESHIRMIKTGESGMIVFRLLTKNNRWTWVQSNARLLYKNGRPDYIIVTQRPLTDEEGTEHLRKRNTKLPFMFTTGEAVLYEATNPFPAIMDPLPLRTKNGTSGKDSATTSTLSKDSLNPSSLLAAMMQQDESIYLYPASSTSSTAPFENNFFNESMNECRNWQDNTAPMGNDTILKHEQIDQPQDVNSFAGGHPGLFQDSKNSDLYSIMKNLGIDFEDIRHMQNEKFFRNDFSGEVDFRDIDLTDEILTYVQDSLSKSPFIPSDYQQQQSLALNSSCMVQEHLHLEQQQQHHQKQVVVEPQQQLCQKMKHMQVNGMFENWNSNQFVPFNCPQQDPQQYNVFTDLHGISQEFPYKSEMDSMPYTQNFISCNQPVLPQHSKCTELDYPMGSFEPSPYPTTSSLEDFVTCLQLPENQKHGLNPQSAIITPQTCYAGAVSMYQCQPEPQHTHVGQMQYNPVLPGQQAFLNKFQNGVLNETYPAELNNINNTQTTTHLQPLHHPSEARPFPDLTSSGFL
Chain of Estrogen receptor (Homo sapiens) (P03372 whole entry, looked up): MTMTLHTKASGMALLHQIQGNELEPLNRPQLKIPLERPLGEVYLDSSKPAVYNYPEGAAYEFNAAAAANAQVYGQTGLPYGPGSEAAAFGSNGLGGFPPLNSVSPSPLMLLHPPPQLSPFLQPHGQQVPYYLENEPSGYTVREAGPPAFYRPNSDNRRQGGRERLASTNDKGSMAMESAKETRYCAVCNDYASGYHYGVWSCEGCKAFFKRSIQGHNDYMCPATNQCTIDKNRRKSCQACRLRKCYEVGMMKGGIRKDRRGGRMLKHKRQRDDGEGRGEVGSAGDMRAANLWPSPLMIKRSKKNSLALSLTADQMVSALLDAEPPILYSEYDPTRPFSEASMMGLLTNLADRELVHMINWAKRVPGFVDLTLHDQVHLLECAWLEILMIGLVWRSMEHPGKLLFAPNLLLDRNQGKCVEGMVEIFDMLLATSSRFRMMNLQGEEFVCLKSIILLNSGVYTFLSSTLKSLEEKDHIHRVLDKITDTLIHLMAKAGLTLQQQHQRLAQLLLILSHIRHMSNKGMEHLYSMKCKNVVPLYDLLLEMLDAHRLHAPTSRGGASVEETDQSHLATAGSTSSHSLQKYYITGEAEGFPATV
Chain of Aromatase (Homo sapiens) (P11511 whole entry, looked up): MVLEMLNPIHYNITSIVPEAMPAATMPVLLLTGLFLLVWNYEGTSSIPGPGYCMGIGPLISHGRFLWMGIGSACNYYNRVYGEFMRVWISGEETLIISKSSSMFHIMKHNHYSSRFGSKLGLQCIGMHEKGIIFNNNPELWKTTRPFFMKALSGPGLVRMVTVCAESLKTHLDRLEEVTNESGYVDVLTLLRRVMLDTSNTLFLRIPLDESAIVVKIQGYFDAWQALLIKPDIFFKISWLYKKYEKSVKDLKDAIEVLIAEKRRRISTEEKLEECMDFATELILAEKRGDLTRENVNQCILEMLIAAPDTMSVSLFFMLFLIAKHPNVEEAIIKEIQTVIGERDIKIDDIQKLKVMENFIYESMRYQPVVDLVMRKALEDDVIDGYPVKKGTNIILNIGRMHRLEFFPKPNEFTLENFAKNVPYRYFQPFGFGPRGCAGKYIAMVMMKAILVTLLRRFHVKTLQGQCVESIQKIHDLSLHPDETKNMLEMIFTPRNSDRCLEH
Chain of Peroxisome proliferator-activated receptor gamma (Homo sapiens) (P37231 whole entry, looked up): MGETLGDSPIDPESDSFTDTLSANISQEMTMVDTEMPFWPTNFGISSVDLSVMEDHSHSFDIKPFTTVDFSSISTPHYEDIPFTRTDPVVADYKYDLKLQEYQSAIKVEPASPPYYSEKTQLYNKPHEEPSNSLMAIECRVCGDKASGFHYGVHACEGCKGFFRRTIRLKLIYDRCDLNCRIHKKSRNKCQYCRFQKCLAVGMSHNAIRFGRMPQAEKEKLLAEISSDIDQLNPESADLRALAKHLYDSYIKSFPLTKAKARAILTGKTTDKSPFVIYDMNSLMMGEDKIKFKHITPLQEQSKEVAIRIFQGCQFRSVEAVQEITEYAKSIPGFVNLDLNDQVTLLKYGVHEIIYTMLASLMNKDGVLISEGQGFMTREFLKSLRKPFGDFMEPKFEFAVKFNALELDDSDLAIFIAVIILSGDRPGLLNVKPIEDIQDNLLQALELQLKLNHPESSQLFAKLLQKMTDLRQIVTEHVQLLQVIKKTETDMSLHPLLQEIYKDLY

CC(C)(O)CCc1ccccc1
Potency [1]: inactive
Potency [2]: inactive
Potency [3]: inactive
Potency [4]: inactive
Potency [5]: inactive
Potency [6]: inactive
Potency [7]: inactive
Potency [8]: inactive
Potency (Aromatase (Homo sapiens)): inactive
Potency [9]: inactive
Potency [10]: inactive
outcome [11]: inactive
Potency [12]: inactive
Potency [13]: inactive
Potency [14]: inactive
Potency [15]: inactive
Potency [16]: inactive
Potency [17]: inactive

O=C(C(=O)c1ccco1)c1ccco1
Potency [1]: inactive
Potency [2]: inactive
Potency [3]: inactive
Potency [4]: inactive
Potency [5]: inactive
Potency [6]: inactive
Potency [7]: inactive
Potency [8]: inactive
Potency (Aromatase (Homo sapiens)): inactive
Potency [9]: inactive
Potency [10]: inactive
outcome [11]: inactive
Potency [12]: inactive
Potency [16]: inactive
Potency [17]: inactive

O=C(O)CCC(=O)OC[C@@H](NC(=O)C(Cl)Cl)[C@H](O)c1ccc([N+](=O)[O-])cc1
Potency [1]: inactive
Potency [2]: inactive
Potency [3]: inactive
Potency [4]: inactive
Potency [8]: inactive
Potency (Aromatase (Homo sapiens)): inactive
Potency [9]: inactive
Potency [18]: inactive
Potency [10]: inactive
outcome [11]: inactive
Potency [13]: inactive
Potency [14]: inactive
Potency [15]: inactive
Potency [16]: inactive

Nc1nc2ccc(OC(F)(F)F)cc2s1
Potency [1]: inactive
Potency [2]: 21.1 µM (active)
Potency [3]: inactive
Potency [4]: inactive
Potency [6]: 5.96 µM (active)
Potency [8]: inactive
Potency (Aromatase (Homo sapiens)): inactive
Potency [9]: inactive
Potency [18]: 10.6 µM (active)
Potency [10]: inactive
outcome [11]: inactive
Potency [12]: inactive
Potency [13]: inactive
Potency [14]: inactive
Potency [16]: inactive
Potency [17]: inactive

C[C@@H]1C[C@H]2[C@@H]3CCC4=CC(=O)C=C[C@]4(C)[C@@]3(F)[C@@H](O)C[C@]2(C)[C@@]1(O)C(=O)COP(=O)(O)O
Potency [1]: inactive
Potency [2]: inactive
Potency [3]: inactive
Potency [4]: inactive
Potency [5]: inactive
Potency [8]: inactive
Potency (Aromatase (Homo sapiens)): inactive
Potency [9]: inactive
Potency [18]: inactive
Potency [10]: inactive
outcome [11]: inactive
Potency [12]: inactive
Potency [13]: inactive
Potency [14]: inactive
Potency [15]: inactive
Potency [16]: inactive
Potency [17]: inactive

CNCc1ccc(NC(=O)c2c[nH]c3c2C(=O)CCC3)cc1
Potency [1]: inactive
Potency [2]: inactive
Potency [3]: inactive
Potency [4]: inactive
Potency [8]: inactive
Potency (Aromatase (Homo sapiens)): inactive
Potency [9]: inactive
Potency [18]: 1.54 µM (active)
Potency [10]: inactive
outcome [11]: inactive
Potency [12]: inactive
Potency [13]: inactive
Potency [15]: inactive
Potency [16]: inactive
Potency [17]: inactive

CC(C)(C)NCC(O)COc1cccc2c1C[C@H](O)[C@H](O)C2 (stereo not given in full)
Potency [1]: inactive
Potency [2]: inactive
Potency [3]: inactive
Potency [4]: inactive
Potency [5]: inactive
Potency [6]: inactive
Potency [7]: inactive
Potency [8]: inactive
Potency (Aromatase (Homo sapiens)): inactive
Potency [9]: inactive
Potency [10]: inactive
outcome [11]: inactive
Potency [13]: inactive
Potency [14]: inactive
Potency [15]: inactive
Potency [16]: inactive
Potency [17]: inactive

CC(=O)Oc1cccc(O)c1
Potency [1]: inactive
Potency [2]: inactive
Potency [3]: inactive
Potency [4]: inactive
Potency [5]: inactive
Potency [6]: inactive
Potency [8]: inactive
Potency (Aromatase (Homo sapiens)): inactive
Potency [9]: inactive
Potency [18]: inactive
Potency [10]: inactive
outcome [11]: inactive
Potency [13]: inactive
Potency [15]: inactive
Potency [16]: inactive
Potency [17]: inactive

Cc1ccc(Cl)cc1N
Potency [1]: inactive
Potency [2]: inactive
Potency [3]: inactive
Potency [4]: inactive
Potency [8]: inactive
Potency (Aromatase (Homo sapiens)): inactive
Potency [9]: inactive
Potency [18]: inactive
Potency [10]: inactive
outcome [11]: inactive
Potency [12]: inactive
Potency [13]: inactive
Potency [14]: inactive
Potency [15]: inactive
Potency [16]: inactive
Potency [17]: inactive

O=C(NS(=O)(=O)/C=C/c1ccccc1)c1ccc(F)cc1Cl
Potency [1]: inactive
Potency [2]: inactive
Potency [3]: inactive
Potency [4]: inactive
Potency [5]: inactive
Potency [8]: inactive
Potency (Aromatase (Homo sapiens)): inactive
Potency [9]: inactive
Potency [18]: inactive
Potency [10]: inactive
Potency [13]: inactive
Potency [15]: inactive
Potency [16]: inactive
Potency [17]: inactive

CCCCCCC(CO)CCCC (stereo not given)
Potency [1]: inactive
Potency [2]: inactive
Potency [3]: inactive
Potency [4]: inactive
Potency [8]: inactive
Potency (Aromatase (Homo sapiens)): inactive
Potency [9]: inactive
Potency [18]: inactive
Potency [10]: inactive
outcome [11]: inactive
Potency [14]: inactive
Potency [16]: inactive
Potency [17]: inactive

C=Cc1ccc(OC(C)=O)cc1
Potency [1]: inactive
Potency [2]: inactive
Potency [3]: inactive
Potency [5]: inactive
Potency [6]: inactive
Potency [7]: inactive
Potency [8]: inactive
Potency (Aromatase (Homo sapiens)): inactive
Potency [9]: inactive
Potency [18]: inactive
Potency [10]: inactive
outcome [11]: inactive
Potency [12]: inactive
Potency [13]: inactive
Potency [15]: inactive
Potency [16]: inactive
Potency [17]: inactive

CC(C)Cc1ccc(CC(=O)O)cc1
Potency [1]: inactive
Potency [2]: inactive
Potency [3]: inactive
Potency [4]: inactive
Potency [8]: inactive
Potency (Aromatase (Homo sapiens)): inactive
Potency [9]: inactive
Potency [18]: inactive
Potency [10]: inactive
Potency [13]: inactive
Potency [14]: inactive
Potency [15]: inactive

C1=CCC2CC=CC2C1 (stereo not given)
Potency [1]: inactive
Potency [2]: inactive
Potency [3]: inactive
Potency [4]: inactive
Potency [8]: inactive
Potency (Aromatase (Homo sapiens)): inactive
Potency [9]: inactive
Potency [10]: inactive
outcome [11]: inactive
Potency [12]: inactive
Potency [13]: inactive
Potency [15]: inactive
Potency [16]: inactive
Potency [17]: inactive

CCC(Cl)CC(Cl)C(Cl)C(Cl)C(Cl)C(C)Cl (stereo not given)
Potency [1]: inactive
Potency [2]: inactive
activity, negative = inhibition [19]: 21.9% [at 15 µM]
activity, negative = cytotoxicity [4]: -22.7% [at 15 µM]
activation [5]: 3.15% [at 14.9 µM]
Potency [6]: 0.594 µM (active)
Potency [8]: inactive
Potency (Aromatase (Homo sapiens)): inactive
Potency [9]: inactive
Potency [10]: inactive
outcome [11]: inactive
ratio activity, negative = inhibition [12]: -28.9% [at 13.2 µM]
activity change, negative = cytotoxicity [13]: -22.8% [at 13.2 µM]
activation [14]: 7.21% [at 18.1 µM]
viability change, negative = cytotoxic [15]: -17% [at 18.1 µM]
activity change, negative = cytotoxicity [16]: 2.25% [at 13.2 µM]
